From PubChem BioAssay (NCI)
Values joined by “and” are separate entries in the source; they are usually repeats but may differ in a detail not shown here. Identical values can stand only once. The panel holds about 79,000 compounds, 15% with a hit somewhere; the sample as a whole holds those more often. A number with no mark means an inactive call. Active and inactive are the calls of the source. Rule as the data show it: active = growth inhibition above about 70%; inactive = the rest.

Legend:
[1] = NCI Yeast Anticancer Drug Screen. Data for the rad50 strain (AID 155);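 also: 0% = growth of vehicle-only cultures of the same strain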; conditions: S. cerevisiae rad50 strain growth inhibition, active compounds read high; at 50.0 µM unless noted
Method in brief: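 Cells are treated with compound, grown, and their growth is then scored against vehicle-only cultures of the same repair-deficient yeast strain.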

[2] = NCI Yeast Anticancer Drug Screen. Data for the mec2-1 strain (AID 157); conditions: S. cerevisiae mec2-1 strain, active compounds read high; at 50.0 µM unless noted
Method in brief: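 Yeast mec2-1 mutant treated with compound. Readout: growth inhibition vs vehicle controls.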

[3] = NCI Yeast Anticancer Drug Screen. Data for the sgs1 mgt1 strain (AID 161);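 also: 0% = growth of cultures given vehicle only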; conditions: S. cerevisiae sgs1 mgt1 strain, active compounds read high; at 50.0 µM unless noted
Method in brief: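 Read-out: growth inhibition vs vehicle controls. Cells: mutant yeast strain deficient in DNA damage repair.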

[4] = NCI Yeast Anticancer Drug Screen. Data for the cln2 rad14 strain (AID 165);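 also: 0% = growth equal to vehicle treated cultures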; conditions: S. cerevisiae cln2 rad14 strain, active compounds read high; at 50.0 µM unless noted
Method in brief: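 cln2 rad14 yeast strain; compound exposure; growth inhibition read vs vehicle controls.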

[5] = NCI Yeast Anticancer Drug Screen. Data for the bub3 strain (AID 167); conditions: S. cerevisiae bub3 mutant strain, active compounds read high; at 50.0 µM unless noted
Method in brief: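 Part of a panel of yeast mutants defective in DNA damage repair or cell cycle regulation. Each strain is grown with compound, and inhibition is calculated relative to solvent-treated cultures.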

[6] = NCI Yeast Anticancer Drug Screen. Data for the mlh1 rad18 strain (AID 175); conditions: S. cerevisiae mlh1 rad18 strain growth inhibition, active compounds read high; at 50.0 µM unless noted
Method in brief: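 Yeast w/ defined DNA-repair lesions; compound exposure; growth vs vehicle controls → % inhibition.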

Compound | growth inhibition [1] | growth inhibition [2] | growth inhibition [3] | growth inhibition [4] | growth inhibition [5] | growth inhibition [6]
CC(=O)C(C(C)=O)=C1CCCC(O)O1 (stereo not drawn) | 20.4% | -0.7% | 4.55% | 5.7% | 2.65% | 13.1%
COc1cc(CC2(C#N)c3ccccc3C=CN2C(=O)c2ccccc2)c(Oc2cc(CC3(C#N)c4ccccc4C=CN3C(=O)c3ccccc3)ccc2OC)cc1OC (stereo not drawn) | 4.65% | 8.85% | 15.3% | -5.6% | 3.85% | 32.9%
O=C1CCC(c2nc3ccccc3[nH]2)N1Cc1ccccc1 (stereo not drawn) | 13.9% | 2.3% | 18.1% | 4.35% | 6.4% | 18.9%
CC1=CCCC2C(C=O)(C1)CC(C)C2(CO)CC/C(=C/CO)CO (stereo not drawn) | 3.8% | 4.05% | -5.5% | 32.8% | -3.4% | -5.7%
Cc1ccc2nc(-c3ccc(F)cc3)cc(C(=O)O)c2c1 | 9.9% | 2.05% | 6.25% | 17.9% | 10.2% | 26.1%
COC(C)(/C(C)=N/O)c1ccc(-c2ccccc2)cc1 (stereo not drawn) | 7.85% | -7.95% | 2.8% | -0.65% | 16.6% | 19.7%
CCCCCCCCCCCCCCCCCc1c(Cl)c(Cl)c(Cl)c(Cl)c1Cl | 47% | -4% | 26.4% | -45.1% | -2.75% | -6.6%
CCCCCCCCCCCCCCCCCC(=O)N/N=C/c1cc(C(C)(C)C)c(O)c(C(C)(C)C)c1 | -32.6% | 13.7% | -14.1% | -35.2% | -1.1% | 2.45%
CCCCCCCOC(=O)C1(O)CCCCC1 | 6.1% | 1.25% | 6.65% | 32.5% | 16.8% | -16.6%
COc1ccc2c3c([nH]c2c1N)C(C)NCC3 (stereo not drawn) | -11.4% | -18.9% | 4.2% | 13.3% | -18.3% | 0.4%
CC(C)CC1N=C(NN=C(CCl)CCl)OP1(=O)NCCCCCCNP1(=O)OC(NN=C(CCl)CCl)=NC1CC(C)C (stereo not drawn) | 13.4% | 5.05% | 2.95% | 4.75% | 24.8% | 37.6%
COc1ccc(N2CC[N+](c3ccc(N(C)C)cc3)=C2C2=[N+](c3ccc(N(C)C)cc3)CCN2c2ccc(OC)cc2)cc1 | 0.3% | -6.8% | -17.4% | -7.6% | -10.2% | 20.5%
ClC1CCC[N-]C1.ClC1CCC[N-]C1.[Cl][Pt+2][Cl] (stereo not drawn) | -7.1% | 4.95% | -9.7% | -28.6% | -3.6% | -3.55%
O=C(Nc1ccc(S(=O)(=O)Nc2nccs2)cc1)c1ccncc1 | -0.05% | -11.3% | 22.3% | 19.1% | 28.3% | 12%
CCCCN(CCCC)CCC(O)c1cc(-c2ccc(C(F)(F)F)cc2)nc(C(F)(F)F)c1 (stereo not drawn) | 98.5% (active) | 56.2% | 97.6% (active) | 97.8% (active) | 47.1% | 96.8% (active)
O=C(CCl)Nc1cc2ccccc2oc1=O | 21% | 42.4% | 20.6% | 41% | 5.45% | -1.85%
C=C1C(=O)C23CC1CCC2C12CO[C@H](O)[C@H]1C(C)(C)[C@H](OC(C)=O)C[C@H]2OC3=O (stereo partly drawn) | 4.75% | 4.15% | 1.8% | 6.1% | 0.85% | -76.2%
N#C/C(=C\c1cc(Cl)cc(Cl)c1O)c1nc2ccccc2[nH]1 | 43% | 13.7% | 38.4% | 11.5% | 26.9% | 5.65%
OCCN1CCCCCCC1 | -2% and 0.2% | -6.15% and -3.8% | -4.6% and 0.65% | -0.45% and 5.6% | -6.3% and 10.1% | -7.5% and -0.3%

Compound | growth inhibition [1] | growth inhibition [2] | growth inhibition [3] | growth inhibition [4] | growth inhibition [5] | growth inhibition [6]
COC(=O)CCn1cnc2c(SC)ncnc21 | -27.2% | 16.2% | -44% | 21.5% | 19.2% | -12.7%
CSc1ccc(NC(=O)Nc2cc(C)ccc2N=Nc2ccc(C)cc2)cc1 | -1.5% | -2.35% | -4.95% | -9.3% | -4.75% | 17.5%
CC1Nc2ccccc2C1C (stereo not drawn) | -35.2% | -49% | -62.1% | 7.05% | -59.6% | -12.5%
CCN(CC)CCn1c2cc3c(cc2c(=O)c2cccnc21)OCO3 | -18.1% | -17.6% | -29.4% | 13.8% | -34% | 24.1%
Nc1ccc(OCc2ccccc2)cc1[N+](=O)[O-] | 6.4% | -30.8% | 11.3% | 14.5% | -4.45% | 21%
O=C(O)C(Cc1cccs1)C(=O)O | -12.8% | 0.6% | -15.2% | 41.5% | -18.6% | -4.25%
CN(C)S(=O)(=O)c1ccccc1C(O)(c1ccccc1)c1ccccc1 (tested in a mixture with another compound) | 35.1% | 8.7% | -7.75% | -4.55% | 15.2% | 32.4%
Cc1cc(-c2ccc(N=Nc3ccc4c(S(=O)(=O)O)cc(S(=O)(=O)O)c(N)c4c3O)c(C)c2)ccc1N=Nc1ccc2c(S(=O)(=O)O)cc(S(=O)(=O)O)c(N)c2c1O | -137% and -0.25% | -40.7% and -71.1% | -56.4% and -33.9% | -147% and -4.9% | -118% and -26.3% | -49.2% and -11.2%
COC1/C=C/OC2(C)Oc3c(C)c(O)c4c(c3C2=O)C(N)=C(NC2CC2)C(=NC(=O)/C(C)=C\C=C\C(C)C(O)C(C)C(O)C(C)C(OC(C)=O)C1C)C4=O (stereo not drawn) | 15.7% | 32.7% | 41.2% | 49% | 31.9% | 33.1%
c1nc2nc(N3CCOCC3)nc(N3CCOCC3)c2[nH]1 | 11.8% | -0.8% | 23.9% | 8.45% | -17.9% | 8.7%
N.N.N.N.O=C(O)C1OCCOCCOC(C(=O)O)C(C(=O)O)OCCOCCOC1C(=O)O.[Pt+2].[Pt+2] (stereo not drawn) | -33.2% | -14% | -12.5% | -26.1% | -13.5% | -9.2%
[S-]c1n[n+](-c2ccccc2)cs1 | 2.95% | 2.1% | 0.15% | -5.25% | -23% | 3.1%
O=C1NC(=O)C(Cc2ccccc2)(c2cccnc2)N1 (stereo not drawn) | -28.6% | -17.7% | -5.65% | -36.1% | -0.65% | -22.2%
CC(C)OC(=O)Oc1cccc(OC(=O)OC(C)C)c1 | 3.15% | -28.8% | 2.15% | 6.95% | 8.5% | 9.3%
Nc1c(N2CCOCC2)c(=O)nc2[nH]/c(=C\c3ccccc3)c(=O)n12 | 8.5% | -20.7% | 4.75% | 22% | 8% | -46.8%
C(/C=C/c1ccccc1)=Nc1ccc(SSc2ccc(N=C/C=C/c3ccccc3)cc2)cc1 | 38.2% | 6.25% | 4.65% | -13% | -3.05% | 27.9%
C=C1C(=O)C23[C@H](O)C1CC[C@H]2[C@]12COC3(O)[C@@H](O)[C@@H]1C(C)(C)CC[C@@H]2O | 3.65% | -20.6% | 19.8% | -0.6% | -0.5% | -46.1%
O=C1C=CC(=O)N1c1ccnc(N2C(=O)C=CC2=O)c1 | 21.4% | -1.55% | 6.1% | -7.05% | 11.8% | 10.2%
CC1(C)OC2C(/C=C\C(=O)c3ccccc3)OC(n3ccc(=O)[nH]c3=O)C2O1 (stereo not drawn) | -36.6% | 10.3% | 5.6% | 13.4% | -1.55% | -1.5%
